Experimental data: PubChem BioAssay (NCATS)
Activity calls are given as the source filed them. Unless noted, calls come from the whole dose curve.

Tests used:
[1] = molecular target: Estrogen receptor (Homo sapiens) (UniProt P03372); experiment: qHTS assay for small molecule antagonists of estrogen receptor alpha signaling (AID 588513; active = well fitted curve in the direction sought with a large enough effect in the signal ratio, with a control signal flat, not every such curve was filed as active; inconclusive = small, poorly fitted or top-dose-only effect, or effect the other way, or a change in a side signal; inactive = no such curve, though single readings can be large or run the other way; the % refers to the signal ratio; note: potency is the fitted concentration of half-maximal effect)
Outline: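 Fluorescence from CCF4 substrate after 2 h at room temperature gave reporter activity; cells had been exposed to compound and 0.5nM 17-beta-estradiol for 18 h at 37 C. Hill-equation fitting yielded IC50 and maximal response.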

[2] = molecular target: Estrogen receptor (Homo sapiens) (UniProt P03372); experiment: qHTS assay for small molecule agonists of estrogen receptor alpha signaling (AID 588514);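 note: 0% = vehicle only and 100% = reference agonist; nearly all actives have a fitted effect of over 70% in size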
Outline: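 Read-out: CCF4 fluorescence from a beta-lactamase reporter in ER-alpha-UAS-bla HEK 293 cells after 18 hrs of compound exposure at 37 C. Normalized to 20 nM 17-beta-estradiol (100%) and DMSO (0%).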

[3] = molecular target: Glucocorticoid receptor (Homo sapiens) (UniProt P04150); experiment: qHTS assay for small molecule antagonists of glucocorticoid receptor signaling (AID 588533; active = well fitted inhibition curve with a large enough effect in the signal ratio, with a control signal flat, not every such curve was filed as active; inconclusive = small, poorly fitted or top-dose-only effect, or effect the other way, or a change in a side signal; the % refers to the signal ratio; note: potency is the fitted concentration of half-maximal effect)
Outline: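 Antagonist-mode qHTS: compound titrations added to GRE-bla HeLa cells, then dexamethasone 2 nM final; 18 h, 37 C. CCF4 FRET fluorescence normalized to dexamethasone and DMSO; IC50 from Hill fit.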

[4] = molecular target: Peroxisome proliferator-activated receptor delta (Homo sapiens) (UniProt Q03181); experiment: qHTS assay for small molecule agonists of peroxisome proliferator-activated receptor delta signaling (AID 588534);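 note: 0% = DMSO basal wells and 100% = positive control agonist at 10 µM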
Outline: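 Titration series tested in agonist mode on beta-lactamase reporter cells; 18 hrs at 37 C after a 5 hr pre-incubation. Readout: CCF4 fluorescence, 2 hrs RT. Hill equation gives EC50 and maximal response.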

[5] = molecular target: Peroxisome proliferator-activated receptor gamma (Homo sapiens) (UniProt P37231); experiment: qHTS assay for small molecule agonists of peroxisome proliferator-activated receptor gamma signaling (AID 588536; active = well fitted curve in the direction sought with a large enough effect in the signal ratio, with a control signal flat, not every such curve was filed as active; inconclusive = small, poorly fitted or top-dose-only effect, or effect the other way, or a change in a side signal; inactive = no such curve, though single readings can be large or run the other way; the % refers to the signal ratio;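 note: 0% = DMSO basal wells and 100% = rosiglitazone at 2 µM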)
Outline: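 Cells were plated and held 6–6.5 h at 37 C, then compounds were added as a titration series. After a further 16 h, CCF4 dye was loaded for 2 h at room temperature and emission at 460/530 nm recorded.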

[6] = molecular target: Peroxisome proliferator-activated receptor gamma (Homo sapiens) (UniProt P37231); experiment: qHTS assay for small molecule antagonists of peroxisome proliferator-activated receptor gamma signaling (AID 588537; active = well fitted inhibition curve with a large enough effect in the signal ratio, with a control signal flat, not every such curve was filed as active; inconclusive = small, poorly fitted or top-dose-only effect, or effect the other way, or a change in a side signal; the % refers to the signal ratio;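 note: reporter cells co-stimulated with 50 nM rosiglitazone agonist during compound treatment; % of control where 0% means no effect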)
Outline: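 Read-out: CCF4 fluorescence (ex 405, em 460/530 nm) after 2 h at RT. Cells were HEK293 carrying a UAS-bla reporter and treated 16 h at 37 C with compound plus rosiglitazone (50 nM final). Normalized to rosiglitazone and DMSO.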

[7] = molecular target: Vitamin D3 receptor (Homo sapiens) (UniProt P11473); experiment: qHTS assay for small molecule antagonists of vitamin D receptor signaling (AID 588541);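 note: receptor activated by calcitriol during compound treatment; series mostly up to about 77 µM; % is set by controls: 0 for no effect and ±100 for the full control effect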
Outline: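 VDR-UAS-bla HEK293T cells in 2% charcoal-stripped FBS were stimulated with 1-alpha,25-dihydroxyvitamin D3 (3 nM final) plus compound for 16 h at 37 C. The beta-lactamase CCF4 readout was normalized to 50 nM agonist and DMSO, and Hill fits gave IC50.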

[8] = qHTS assay for small molecule agonists of retinoid X receptor alpha signaling (AID 588544); conditions: HEK293T RXRa-UAS-bla, beta-lactamase reporter, 18 h; 530 nm emission;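 for activation: 0% = DMSO basal wells and 100% = reference agonist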
[9] = molecular target: Retinoic acid receptor RXR-alpha (Homo sapiens) (UniProt P19793); experiment: as above
[10] = molecular target: Thyroid hormone receptor beta (Homo sapiens) (UniProt P10828); experiment: qHTS assay for small molecule agonists of thyroid hormone receptor beta signaling (AID 588545);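 note: 0% = DMSO only and 100% = 10 nM T3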
Outline: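 Beta-lactamase reporter activity under TR response element control is measured in HEK 293 cells after 18 hrs compound exposure. Signal is ratiometric CCF4 fluorescence, 460/530 nm.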

[11] = qHTS assay for small molecule antagonists of retinoid X receptor alpha signaling (AID 588546; active = well fitted inhibition curve with a large enough effect in the signal ratio, with a control signal flat, not every such curve was filed as active; inconclusive = small, poorly fitted or top-dose-only effect, or effect the other way, or a change in a side signal; inactive = no such curve, though single readings can be large or run the other way; the % refers to the signal ratio;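 note: cells stimulated with 9-cis-retinoic acid as agonist; % is set by controls: 0 for no effect and ±100 for the full control effect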); conditions: HEK293T RXRa-UAS-bla, beta-lactamase ratio, antagonist mode; measured here: W530 green channel, cytotoxicity proxy
Outline: (§1)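 Beta-lactamase reporter inhibition, read as CCF4 fluorescence ratio (ex 405, em 460/530 nm) after 2 h at RT. HEK293T UAS-bla cells, 2500/well, were stimulated with 9-cis-RA at 500 or 100 nM final alongside test compound for 18 h at 37 C.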

[12] = molecular target: Retinoic acid receptor RXR-alpha (Homo sapiens) (UniProt P19793); experiment: as above; conditions: HEK293T RXRa-UAS-bla, beta-lactamase ratio, antagonist mode
Outline: as §1

[13] = qHTS assay for small molecule activators of the p53 signaling pathway (AID 651743; active = well fitted activation curve with a large enough effect in the signal ratio, not every such curve was filed as active; inconclusive = small, poorly fitted or top-dose-only effect, or a change in a side signal; the % refers to the signal ratio; note: potency is the fitted concentration of half-maximal effect; for activation: series mostly up to about 92 µM; % of control where 0% means no effect); conditions: HCT-116 p53RE-bla, beta-lactamase FRET ratio, 16 h; activation: stronger effect = higher value
Outline: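 Reporter: beta-lactamase driven by p53 response elements, stably integrated in HCT-116 cells. Cells seeded at 4,000/well, 5 h preincubation, compound (DMSO) 16 h at 37 C; B/G FRET substrate 2 h RT; fluorescence intensity read.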

[14] = qHTS assay for environmental chemicals that activate the Aryl hydrocarbon Receptor (AhR) signaling pathway (AID 651777; active = well fitted curve in the direction sought with a large enough effect; inconclusive = small, poorly fitted or top-dose-only effect, or another doubt; inactive = no such curve, though single readings can be large; an effect the other way counts as inactive or inconclusive; note: % of control where 0% means no effect; nearly all actives have a fitted effect of over 15% in size); conditions: 1A2-DRE human hepatoma cells, luciferase, 24 h; activation: stronger effect = higher value
Outline: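 Human hepatoma 1A2-DRE cells, stably carrying a dioxin response element and CYP1A2 promoter driving luciferase, were exposed to compounds for 24 hr at 37 C and 5% CO2. Luciferase signal was then read after 30 min One-Glo at room temperature.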

[15] = molecular target: Peroxisome proliferator-activated receptor alpha (Homo sapiens) (UniProt Q07869); experiment: qHTS assay for small molecule agonists of the peroxisome proliferator-activated receptor alpha (PPARalpha) signaling pathway (AID 651778; active = well fitted curve in the direction sought with a large enough effect; inconclusive = small, poorly fitted or top-dose-only effect, or another doubt; inactive = no such curve, though single readings can be large; an effect the other way counts as inactive or inconclusive; note: % of control where 0% means no effect); conditions: PathHunter PPARalpha complementation, chemiluminescence, 6 h; max response: stronger effect = higher value
Outline: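 Enzyme-fragment complementation assay in which ligand-bound PPARalpha translocates and forms an active enzyme that generates chemiluminescence. Cells were plated overnight, exposed to compound for 6 hr at 37 C, and then given detection reagent for 60 min at room temperature.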

[16] = qHTS assay for small molecule agonists of the antioxidant response element (ARE) signaling pathway measured by Nrf2-dependant transcriptional activity (AID 720636; active = well fitted curve in the direction sought with a large enough effect in the repeat runs; inconclusive = weak or mixed curves; inactive = no such curve, though single readings can be large; an effect the other way counts as inactive or inconclusive; note: % of control where 0% means no effect)
Outline: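 ARE-luc HepG2 cells carrying an Nrf2-responsive luciferase reporter were plated in medium with 1% dialyzed FBS, left 6 hr at 37 C to attach, then exposed to compound for 16 hr. Luciferase luminescence was read after ONE-Glo addition.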

[17] = qHTS assay for small molecule agonists of the antioxidant response element (ARE) signaling pathway measured by Nrf2-dependant transcriptional activity - cell viability counter screen (AID 720653; active = well fitted curve in the direction sought with a large enough effect in the repeat runs; inconclusive = weak or mixed curves; inactive = no such curve, though single readings can be large; an effect the other way counts as inactive or inconclusive; note: % is set by controls: 0 for no effect and ±100 for the full control effect); conditions: ARE-bla HepG2 viability, CellTiter-Glo ATP luminescence, 16 h; max response: stronger effect = lower value
Outline: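 ARE-bla HepG2 cells treated with compounds for 16 h at 37C; this counter screen measures viability as intracellular ATP by CellTiter-Glo luminescence after 30 min at room temperature.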

[18] = qHTS assay for cell viability of HEK293 cells (AID 743288; active = well fitted curve in the direction sought with a large enough effect; inconclusive = small, poorly fitted or top-dose-only effect, or another doubt; inactive = no such curve, though single readings can be large; an effect the other way counts as inactive or inconclusive; note: % is set by controls: 0 for no effect and ±100 for the full control effect; nearly all actives have a fitted effect of over 50% in size); conditions: ATP luminescence (CellTiter-Glo), 18 h; max response: stronger effect = lower value
Outline: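 Viable-cell counts were inferred from luciferase-based ATP content in HEK293 cells seeded at 2,000/well, pre-incubated ≥5 h, then dosed with DMSO-solubilised compounds for 18 h at 37 C.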

[19] = qHTS assay for cell viability of the p53RE-bla HCT-116 cell line (AID 743292; active = well fitted curve in the direction sought with a large enough effect; inconclusive = small, poorly fitted or top-dose-only effect, or another doubt; inactive = no such curve, though single readings can be large; an effect the other way counts as inactive or inconclusive; note: nearly all actives have a fitted effect of over 55% in size; note: potency is the fitted concentration of half-maximal effect)
Outline: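 CellSensor p53RE-bla HCT-116 cells, 4,000/well, preincubated 5 h at 37 C, then exposed to compounds in DMSO for 16 h at 37 C. Viability read as CellTiter-Glo luminescence (intracellular ATP) after 30 min at room temperature.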

[20] = molecular target: Nuclear receptor subfamily 1 group I member 2 (Rattus norvegicus) (UniProt Q9R1A7); experiment: qHTS assay for small molecule activators of the rat pregnane X receptor (rPXR) signaling pathway (AID 651751; call rule not given here; note: 0% is about no effect); conditions: rPXR reporter cells, luciferase (One-Glo), 24 h
Sequence of Nuclear receptor subfamily 1 group I member 2 (Rattus norvegicus) (Q9R1A7 whole entry, looked up): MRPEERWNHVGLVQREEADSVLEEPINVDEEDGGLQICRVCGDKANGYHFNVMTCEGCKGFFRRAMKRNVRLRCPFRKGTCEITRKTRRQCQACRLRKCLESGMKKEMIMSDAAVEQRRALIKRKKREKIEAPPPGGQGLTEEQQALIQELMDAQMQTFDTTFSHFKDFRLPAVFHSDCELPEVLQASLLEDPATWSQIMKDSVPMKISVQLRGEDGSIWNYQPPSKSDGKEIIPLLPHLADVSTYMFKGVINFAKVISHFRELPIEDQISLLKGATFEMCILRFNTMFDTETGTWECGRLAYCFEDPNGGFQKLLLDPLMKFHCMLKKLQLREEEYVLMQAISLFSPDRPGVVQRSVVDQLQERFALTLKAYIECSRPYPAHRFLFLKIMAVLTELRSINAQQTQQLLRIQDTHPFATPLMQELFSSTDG

Sequence of Peroxisome proliferator-activated receptor alpha (Homo sapiens) (Q07869 whole entry, looked up, the tested form may be a part): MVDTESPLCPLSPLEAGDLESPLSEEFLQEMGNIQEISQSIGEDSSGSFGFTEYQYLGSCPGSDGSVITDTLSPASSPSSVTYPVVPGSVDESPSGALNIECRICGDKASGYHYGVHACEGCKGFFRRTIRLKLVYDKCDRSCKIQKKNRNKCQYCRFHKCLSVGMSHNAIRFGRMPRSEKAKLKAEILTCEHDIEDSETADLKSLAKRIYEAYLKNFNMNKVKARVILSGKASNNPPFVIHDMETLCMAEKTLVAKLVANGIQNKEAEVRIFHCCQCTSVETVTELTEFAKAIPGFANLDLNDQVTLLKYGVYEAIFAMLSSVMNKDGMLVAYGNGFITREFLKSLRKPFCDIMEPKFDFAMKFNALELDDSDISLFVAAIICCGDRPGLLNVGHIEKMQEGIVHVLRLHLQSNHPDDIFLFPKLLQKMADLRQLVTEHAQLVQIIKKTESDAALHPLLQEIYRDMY
Sequence of Peroxisome proliferator-activated receptor delta (Homo sapiens) (Q03181 whole entry, looked up): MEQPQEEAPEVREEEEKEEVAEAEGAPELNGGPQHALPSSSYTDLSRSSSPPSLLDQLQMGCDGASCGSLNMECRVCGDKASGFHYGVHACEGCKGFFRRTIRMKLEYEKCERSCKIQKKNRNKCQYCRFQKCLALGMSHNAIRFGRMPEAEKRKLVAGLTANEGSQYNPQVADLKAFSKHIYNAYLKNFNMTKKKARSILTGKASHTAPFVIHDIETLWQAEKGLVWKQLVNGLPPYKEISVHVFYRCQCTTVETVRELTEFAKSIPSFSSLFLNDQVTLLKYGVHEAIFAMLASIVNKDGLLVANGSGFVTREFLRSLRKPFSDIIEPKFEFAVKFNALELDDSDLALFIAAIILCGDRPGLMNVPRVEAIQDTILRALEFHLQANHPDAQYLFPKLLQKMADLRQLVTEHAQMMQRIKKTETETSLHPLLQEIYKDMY
Sequence of Retinoic acid receptor RXR-alpha (Homo sapiens) (P19793 whole entry, looked up): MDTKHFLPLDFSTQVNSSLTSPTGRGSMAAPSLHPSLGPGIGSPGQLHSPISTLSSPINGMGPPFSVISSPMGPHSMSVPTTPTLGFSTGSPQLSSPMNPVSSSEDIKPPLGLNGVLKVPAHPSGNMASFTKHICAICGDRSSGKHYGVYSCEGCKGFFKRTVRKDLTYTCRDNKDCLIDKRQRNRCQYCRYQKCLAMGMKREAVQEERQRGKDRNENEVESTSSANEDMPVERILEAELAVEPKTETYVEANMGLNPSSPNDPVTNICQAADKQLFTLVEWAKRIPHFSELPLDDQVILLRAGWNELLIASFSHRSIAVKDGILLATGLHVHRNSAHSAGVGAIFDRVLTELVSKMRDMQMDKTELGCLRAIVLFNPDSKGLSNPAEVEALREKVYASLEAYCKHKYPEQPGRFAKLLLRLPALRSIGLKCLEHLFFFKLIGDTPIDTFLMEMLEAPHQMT
Sequence of Vitamin D3 receptor (Homo sapiens) (P11473 whole entry, looked up): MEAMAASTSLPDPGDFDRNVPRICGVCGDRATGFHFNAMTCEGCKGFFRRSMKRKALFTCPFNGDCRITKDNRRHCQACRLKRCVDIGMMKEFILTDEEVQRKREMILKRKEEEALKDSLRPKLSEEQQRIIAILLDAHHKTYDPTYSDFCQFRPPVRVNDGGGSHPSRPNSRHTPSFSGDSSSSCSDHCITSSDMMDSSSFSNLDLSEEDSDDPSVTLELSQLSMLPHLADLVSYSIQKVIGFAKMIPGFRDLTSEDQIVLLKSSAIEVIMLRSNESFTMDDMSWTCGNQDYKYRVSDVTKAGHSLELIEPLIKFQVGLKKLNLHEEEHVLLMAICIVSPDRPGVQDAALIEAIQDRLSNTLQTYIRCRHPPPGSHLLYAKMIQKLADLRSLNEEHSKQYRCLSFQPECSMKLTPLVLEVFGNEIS
Sequence of Thyroid hormone receptor beta (Homo sapiens) (P10828 whole entry, looked up): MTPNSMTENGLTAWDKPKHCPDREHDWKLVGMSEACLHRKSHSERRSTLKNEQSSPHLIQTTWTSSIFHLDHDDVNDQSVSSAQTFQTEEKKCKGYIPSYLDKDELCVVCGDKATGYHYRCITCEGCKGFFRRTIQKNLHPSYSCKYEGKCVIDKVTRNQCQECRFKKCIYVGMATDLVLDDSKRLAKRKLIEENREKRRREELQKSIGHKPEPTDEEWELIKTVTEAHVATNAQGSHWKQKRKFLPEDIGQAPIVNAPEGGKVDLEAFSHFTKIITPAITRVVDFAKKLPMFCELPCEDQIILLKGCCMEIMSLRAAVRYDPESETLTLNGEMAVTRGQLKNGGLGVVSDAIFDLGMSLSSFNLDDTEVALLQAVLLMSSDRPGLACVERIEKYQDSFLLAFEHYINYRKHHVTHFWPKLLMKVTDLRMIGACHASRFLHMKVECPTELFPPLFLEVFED
Sequence of Peroxisome proliferator-activated receptor gamma (Homo sapiens) (P37231 whole entry, looked up): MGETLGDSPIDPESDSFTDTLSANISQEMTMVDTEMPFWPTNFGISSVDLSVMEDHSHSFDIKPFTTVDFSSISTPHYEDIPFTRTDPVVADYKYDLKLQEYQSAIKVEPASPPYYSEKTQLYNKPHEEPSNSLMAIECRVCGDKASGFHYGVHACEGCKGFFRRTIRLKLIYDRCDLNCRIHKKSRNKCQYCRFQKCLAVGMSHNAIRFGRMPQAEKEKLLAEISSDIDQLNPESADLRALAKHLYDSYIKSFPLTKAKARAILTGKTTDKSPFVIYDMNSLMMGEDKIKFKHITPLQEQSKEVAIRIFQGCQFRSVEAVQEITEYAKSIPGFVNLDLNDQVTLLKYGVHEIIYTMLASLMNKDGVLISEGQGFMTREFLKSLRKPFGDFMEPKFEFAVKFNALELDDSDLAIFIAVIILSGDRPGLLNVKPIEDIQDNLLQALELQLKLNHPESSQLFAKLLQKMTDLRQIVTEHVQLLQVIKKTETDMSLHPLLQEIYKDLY
Sequence of Estrogen receptor (Homo sapiens) (P03372 whole entry, looked up): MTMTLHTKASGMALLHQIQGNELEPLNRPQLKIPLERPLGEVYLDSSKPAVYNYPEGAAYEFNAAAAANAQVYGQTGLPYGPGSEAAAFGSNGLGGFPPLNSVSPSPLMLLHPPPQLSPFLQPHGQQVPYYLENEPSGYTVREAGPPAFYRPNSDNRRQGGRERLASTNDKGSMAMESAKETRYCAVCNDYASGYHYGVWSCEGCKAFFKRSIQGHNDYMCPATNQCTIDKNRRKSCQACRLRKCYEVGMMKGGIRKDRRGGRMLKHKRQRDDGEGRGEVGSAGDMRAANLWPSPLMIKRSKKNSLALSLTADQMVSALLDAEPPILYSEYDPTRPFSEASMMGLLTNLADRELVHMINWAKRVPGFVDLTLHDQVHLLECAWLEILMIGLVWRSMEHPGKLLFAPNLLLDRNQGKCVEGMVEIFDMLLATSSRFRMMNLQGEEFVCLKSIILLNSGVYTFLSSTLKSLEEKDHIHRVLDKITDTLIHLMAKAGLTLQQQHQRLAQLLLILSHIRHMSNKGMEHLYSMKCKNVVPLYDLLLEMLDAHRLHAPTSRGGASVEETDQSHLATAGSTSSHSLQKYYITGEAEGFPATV
Sequence of Glucocorticoid receptor (Homo sapiens) (P04150 whole entry, looked up): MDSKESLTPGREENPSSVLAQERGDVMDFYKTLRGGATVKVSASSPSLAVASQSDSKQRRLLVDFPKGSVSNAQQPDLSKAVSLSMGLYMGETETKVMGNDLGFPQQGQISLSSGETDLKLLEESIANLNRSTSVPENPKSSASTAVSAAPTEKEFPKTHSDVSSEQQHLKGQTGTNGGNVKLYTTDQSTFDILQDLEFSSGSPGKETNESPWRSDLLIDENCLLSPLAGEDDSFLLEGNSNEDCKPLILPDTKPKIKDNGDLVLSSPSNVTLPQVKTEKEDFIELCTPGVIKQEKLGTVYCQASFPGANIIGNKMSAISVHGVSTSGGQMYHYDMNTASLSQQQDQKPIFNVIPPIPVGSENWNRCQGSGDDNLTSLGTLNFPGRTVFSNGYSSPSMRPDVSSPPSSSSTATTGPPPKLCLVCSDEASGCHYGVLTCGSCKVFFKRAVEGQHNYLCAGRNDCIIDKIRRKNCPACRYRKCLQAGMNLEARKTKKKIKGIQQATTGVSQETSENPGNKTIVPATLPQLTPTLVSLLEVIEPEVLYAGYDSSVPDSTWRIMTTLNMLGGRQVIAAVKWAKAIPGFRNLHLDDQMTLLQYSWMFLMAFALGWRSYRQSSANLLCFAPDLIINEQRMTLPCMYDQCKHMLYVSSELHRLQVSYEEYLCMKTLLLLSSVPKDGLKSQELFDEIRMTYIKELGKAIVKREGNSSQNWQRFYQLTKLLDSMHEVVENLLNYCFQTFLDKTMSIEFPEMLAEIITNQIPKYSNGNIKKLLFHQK

CCOS(=O)(=O)OCC
-16.7%: max response [8]
inactive: Potency [1] | Potency [2] | Potency [3] | outcome [4] | Potency [5] | Potency [6] | Potency [7] | Potency [9] | Potency [10] | max response [12] 4.62% | activation [13] -2.08% | activation [14] -0.0167% | max response [15] -1.06% | Potency [16] | max response [17] -6.17% | max response [18] 1.11% | Potency [19] | max response [20] 3.38%
-7.24%: max response [11]

O=C=Nc1ccc(Cl)cc1
-4.38%: max response [11]
inactive: Potency [1] | Potency [2] | outcome [4] | Potency [5] | Potency [6] | Potency [7] | Potency [9] | Potency [10] | max response [12] -10.5% | activation [13] 3.11% | activation [14] 2.71% | max response [15] -0.75% | max response [18] -9.38% | Potency [19] | max response [20] 8.51%

O=C(NC(=O)c1c(F)cccc1F)Nc1ccc(OC(F)(F)C(F)OC(F)(F)F)c(Cl)c1 (configuration not stated)
inactive: Potency [1] | Potency [2] | Potency [3] | outcome [4] | Potency [5] | Potency [7] | Potency [9] | max response [12] -13% | activation [14] 1.49% | max response [15] 0.139% | Potency [16] | max response [17] -4.81% | max response [18] -16.7% | Potency [19] | max response [20] 1.96%
-11.8%: max response [11]
-12.6%: max response [8]

CCCN(CC)CC1COC2(CCC(C(C)(C)C)CC2)O1 (configuration not stated)
inactive: Potency [1] | Potency [2] | Potency [3] | Potency [7] | Potency [9] | Potency [10] | max response [12] -5.06% | activation [13] -4.98% | activation [14] -1.94% | max response [15] 0.269% | Potency [16] | max response [17] -11.5% | max response [18] -13.1% | Potency [19] | max response [20] -3.48%
-11.3%: max response [8]
-13.8%: max response [11]

Cc1cc(Cl)ccc1OC(C)C(=O)O (configuration not stated)
-2.86%: max response [11]
-5.5%: max response [8]
inactive: Potency [1] | Potency [2] | outcome [4] | Potency [6] | Potency [9] | Potency [10] | max response [12] -2.46% | activation [13] -1.95% | activation [14] 0.794% | max response [15] 2.19% | Potency [16] | max response [17] -3.1% | max response [18] 0.82% | Potency [19] | max response [20] -0.122%

c1cc(OCC2CO2)cc(OCC2CO2)c1 (configuration not stated)
inactive: Potency [3] | outcome [4] | Potency [5] | Potency [6] | max response [12] 5.23% | Potency [16]
6.7%: max response [11]
active: Potency [1] 31.6 µM [inconclusive] | Potency [13] 25.1 µM

CCNP(=S)(OC)O/C(C)=C/C(=O)OC(C)C (configuration not stated)
inactive: Potency [1] | Potency [2] | Potency [3] | Potency [5] | Potency [6] | Potency [7] | Potency [9] | Potency [10] | max response [12] 3.14% | activation [13] -1.45% | max response [15] -0.524% | Potency [16] | max response [17] -7.95% | max response [18] -5.26% | Potency [19]
-7.51%: max response [8]
-11.8%: max response [11]

CCc1ccc(C(=O)NN(C(=O)c2cc(C)cc(C)c2)C(C)(C)C)cc1
inactive: Potency [1] | Potency [2] | Potency [3] | outcome [4] | Potency [5] | Potency [9] | Potency [10] | activation [13] 3.11% | activation [14] 1.38% | max response [15] -0.946% | Potency [16] | max response [17] -4.5% | max response [18] -11.8% | Potency [19]
1.33%: max response [8]

CC1(C)Cc2cccc(O)c2O1
-5.33%: max response [11]
inactive: Potency [1] | Potency [2] | Potency [5] | Potency [6] | Potency [7] | Potency [9] | Potency [10] | max response [12] -3.15% | activation [14] 0.293% | max response [15] -0.718% | Potency [16] | max response [18] 4.44% | Potency [19] | max response [20] 1.61%

CC(C)(c1ccccc1)c1cc(-n2nc3ccccc3n2)c(O)c(C(C)(C)c2ccccc2)c1
-10.8%: max response [11]
inactive: Potency [1] | Potency [2] | Potency [3] | outcome [4] | Potency [5] | Potency [6] | Potency [7] | Potency [9] | Potency [10] | max response [12] 0.796% | activation [13] -0.652% | activation [14] -0.0851% | max response [15] -0.734% | Potency [16] | max response [17] 4.77% | max response [18] -7.76% | Potency [19] | max response [20] 2.09%
-5.71%: max response [8]

CCSCc1ccccc1OC(=O)NC
inactive: Potency [1] | Potency [3] | outcome [4] | Potency [5] | Potency [6] | Potency [7] | Potency [9] | Potency [10] | max response [12] -13% | activation [13] 3.49% | activation [14] 0.553% | max response [15] -0.372% | Potency [16] | max response [17] -3.42% | max response [18] -9.67% | Potency [19] | max response [20] 0.0425%
-16.4%: max response [8]
-7.11%: max response [11]

Oc1ccc(C2(c3ccc(O)cc3)c3ccccc3-c3ccccc32)cc1
active: Potency [1] 15.8 µM [inhibitor] | Potency [3] 44.7 µM | Potency [19] 31.6 µM
inactive: outcome [4] | activation [14] -0.464% | max response [15] -1.22% | Potency [16] | max response [17] -12.4% | max response [18] -3.45% | max response [20] -3.03%
